Experimental data from PubChem BioAssay (NCI).
About 83,000 compounds went through this panel and 20% of them were active in at least one assay; those are over-represented in the sample as a whole.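 Results are percent growth after 48 hours of single-concentration exposure. 100 means growth as in untreated cells, lower positive values show inhibition; negative values down to -100 show cell death.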 A number with no mark means an inactive call. The source made the active and inactive calls. How the source made its calls: active means growth percent below 10; inactive means the rest.

What was measured:
Assay in all cases: NCI-60 one-dose screen, 48 h (100 = growth as untreated, 0 = no growth, -100 = all killed)
Conditions in all cases: 10 µM
[1] = test system: EKVX NSCLC
[2] = test system: SN12C renal
[3] = test system: UO-31 renal
[4] = test system: TK-10 renal
[5] = test system: ACHN renal
[6] = test system: CAKI-1 renal
[7] = test system: A498 renal
[8] = test system: CCRF-CEM leukemia
[9] = test system: MOLT-4 leukemia
[10] = test system: SR leukemia
[11] = test system: RPMI-8226 leukemia
[12] = test system: OVCAR-8 ovarian
[13] = test system: OVCAR-5 ovarian
[14] = test system: OVCAR-4 ovarian
[15] = test system: SK-OV-3 ovarian
[16] = test system: IGROV1 ovarian
[17] = test system: OVCAR-3 ovarian
[18] = test system: HS 578T breast
[19] = test system: NCI/ADR-RES ovarian
[20] = test system: T-47D breast

Compound	growth [1]	growth [2]	growth [3]	growth [4]	growth [5]	growth [6]	growth [7]	growth [8]	growth [9]	growth [10]	growth [11]	growth [12]	growth [13]	growth [14]	growth [15]	growth [16]	growth [17]	growth [18]	growth [19]	growth [20]
c1ccc(C(NC2CC3CCC2C3)c2ccccc2)cc1 (stereo not given)	96.8%	94%	65%	95.9%	98.9%	87.7%	116%	87.6%	94%	90.2%	96.2%	105%	101%	108%	95.9%	109%	114%	111%	103%	99.9%
CN(C)CC(O)c1ccc2cc(Br)c3ccccc3c2c1 (stereo not given)	58.5%	53.9%	57.6%	81.8%	17.2%	73.1%	23.9%	57.9%	31%	4.67% (active)	56.1%	79.7%	68.4%	84.9%	95.4%	22.5%	81%	74.9%	59.7%	69.4%
Oc1[nH]c2ccc(Cl)cc2c1/C=c1/ccc2c(c1)N=C(c1cccs1)N=2	66.3%	54.9%	72.7%	81.5%	58%	52.6%	44.6%	31.9%	42.3%	37%	48%	52.2%	89.3%	52.3%	87.5%	61%	56.1%	59.5%	64.3%	59.4%
N=c1c2c(-c3ccccc3)c(-c3ccccc3)n(Cc3ccccc3)c2ncn1CCCO	36.5%	40.3%	-0.199% (active)	35.4%	26.1%	13.9%	17.6%	28.9%	-10.9% (active)	-33.5% (active)	18.7%	32.5%	55.6%	35.7%	70.7%	8.33% (active)	8.78% (active)	46%	42.9%	65.9%
Nc1nccc(Nc2ccccc2)n1	107%	119%	94.7%	122%	100%	118%	97.3%	89.8%	96.3%	102%	96.6%	100%	95.9%	108%	109%	127%	114%	107%	111%	112%
CCCCN(CCCC)c1cc(C(=O)CCCCCN)c2ccccc2n1	24%	89.7%	-21.9% (active)	82.6%	85.5%	-45.4% (active)	72.6%	-70.4% (active)	-61.5% (active)	-69.3% (active)	-67.9% (active)	9.35% (active)	105%	100%	101%	-73.6% (active)	-96.9% (active)	96%	71.6%	92.9%
O=[N+]([O-])c1cccc(N=Cc2ccc3c(c2)OCO3)c1	104%	101%	76.7%	106%	122%	98.3%	118%	97%	89.7%	102%	104%	97.3%	116%	104%	110%	109%	112%	116%	105%	103%
CCN1CCC2(CC1)OC(c1ccccc1)C(c1ccccc1)O2 (stereo not given)	107%	110%	87.2%	103%	109%	111%	98.9%	91.7%	96.5%	96.9%	101%	106%	95.4%	110%	121%	144%	114%	115%	107%	103%
